# Data from PubChem BioAssay.
# Active and inactive are the calls of the source.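 How the source made its calls: active means Her2 level under about 52% in both replicate screens, with viability over 70% of control (limit read from the data); inconclusive means Her2 under the limit in one screen only, or viability under 70%; inactive means Her2 level above the set limit.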
# Tested on: not listed separately
# Experiment: Her2 expression decrease, cell viability multiplex – SKBR3 breast tumor cells, AlphaScreen, ATP viability, primary screen (AID 461);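 on viability: percent of carrier control wells set as 100% viability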
# Conditions: SKBR3 Her2 protein level, 18-24 h, measured here: SKBR3 viability, ATP luminescence, at 10 µM
row,SMILES,viability
1,CCOc1ccc(N(CC(=O)Nc2ccc(C)c(C)c2)S(=O)(=O)c2c(C)noc2C)cc1,101%
2,CCCn1c(OC)nc2c1c(=O)n(C)c(=O)n2C,89.5%
3,COc1cc2[nH]c(=O)n(CCCCCC(=O)N3CCN(c4ccccn4)CC3)c(=O)c2cc1OC,104%
4,CCOc1ccc(N(CC(=O)NC2CCCCC2)S(=O)(=O)c2c(C)noc2C)cc1,79.5%
5,O=C(c1ccco1)N1CCN(C(=O)c2sccc2-c2ccccc2)CC1,93%
6,CCSC1=C(C#N)C(c2ccccc2OC)CC(=O)N1 (stereo not drawn),92%
7,CCOC(=O)Cn1nc(-c2ccc(Cl)cc2)cc1N,78%
8,CC(C(=O)N1CC2(C)CC1CC(C)(C)C2)N1C(=O)c2ccccc2C1=O (stereo not drawn),84%
9,COc1cccc(N(C(C)=O)c2nc(C)cc(C)c2C#N)c1,102%
10,COc1cccc(NC(=O)c2ccco2)c1,99%
11,Cc1ccc(Cn2c(CN3CCOCC3)nc3c2c(=O)n(C)c(=O)n3C)cc1,80.5%
12,CCOc1ccc(NC(=O)CSc2nccn2C)cc1,103%
13,Cc1nc2ccc(Br)cn2c1NC(C)(C)C,89.5%
14,COc1ccccc1C(=O)NCCc1nc2ccccc2n1C,118%
15,Cn1ccnc1SCC(=O)Nc1ccc2ccccc2c1,96.5%
16,c1nc(NCC2(N3CCOCC3)CCCCC2)c2ccsc2n1,82.5%
17,Cc1noc(C(=O)Nc2ccc3c(c2)OCO3)c1Cl,84.5%
18,Cc1ccc(S(=O)(=O)N2CCOCC2)cc1C(=O)Nc1nc(-c2cccnc2)cs1,106%
19,Cc1cccc(C)c1OCc1nnc(SCC(=O)Nc2ccccc2F)o1,95.5%
20,CCN(CC)CCCN1C(=O)C(O)=C(C(=O)c2ccco2)C1c1ccc(C)o1 (stereo not drawn),102%

row,SMILES,viability
1,Cc1ccc(S(=O)(=O)C(C#N)c2nc3ccccc3nc2N2CCCCC2)cc1 (stereo not drawn),124%
2,C(/CCc1ccccc1)=N\n1cnnc1,105%
3,CCOCCCNC(=O)C(c1ccccc1)N(Cc1ccc2c(c1)OCO2)C(=O)CNC(C)=O (stereo not drawn),100%
4,COc1ccccc1N1CCN(c2cc(=O)n(Cc3ccc(F)cc3)c(=O)[nH]2)CC1,99%
5,CNC(=O)C1C2C=CC3(O2)C1C(=O)N(C1CC1)C3C(=O)NCc1ccc(OC)cc1 (stereo not drawn),99.5%
6,CCCSc1nc2c(cnn2-c2ccc(C)cc2)c(=O)[nH]1,93%
7,Nn1c(Cc2ccccc2F)nnc1SCC(=O)N1CC(=O)Nc2ccccc21,112%
8,CCc1ccc(N2CC(C(=O)OCC(=O)NC3CCS(=O)(=O)C3)CC2=O)cc1 (stereo not drawn),100%
9,Cc1ccccc1Cn1ccc(NC(=O)c2onc(C)c2Cl)n1,107%
10,O=C(CSc1ccc2nnc(-c3ccccc3)n2n1)N1CCN(c2ccccc2)CC1,93.5%
11,CC(C)C(NC(=O)c1ccc(S(=O)(=O)N2CCOCC2)cc1)c1nc2ccccc2[nH]1 (stereo not drawn),104%
12,Cc1ccc(SCC(=O)NCCN2C(=O)CSC2=O)c(C)c1,99.5%
13,N#Cc1c2n(c(=O)[nH]c1=O)CCCCC2,112%
14,CCN(C1CCCCC1)S(=O)(=O)c1ccc(S(=O)(=O)N2CCN(CCC#N)CC2)cc1,105%
15,COc1cccc2c(=O)c3c(cnn3C)n(C)c12,106%
16,Cc1nnc(N2C(=O)C(O)=C(C(=O)c3ccco3)C2c2ccc(F)cc2)s1 (stereo not drawn),99%
17,CC1(C)CC(=O)C(C=NCC2CCNCC2)=C(O)C1,104%
18,CCOC(=O)C(C)Sc1nnc(Cc2cc(=O)[nH]c(=O)[nH]2)n1-c1ccc(Cl)cc1 (stereo not drawn),92.5%
19,O=C(CS(=O)(=O)Cc1ccccc1)Nc1nc2ccccc2s1,104%

# Molecular target: Receptor tyrosine-protein kinase erbB-2 (Homo sapiens) (UniProt P04626)
# Sequence (P04626 whole entry, looked up): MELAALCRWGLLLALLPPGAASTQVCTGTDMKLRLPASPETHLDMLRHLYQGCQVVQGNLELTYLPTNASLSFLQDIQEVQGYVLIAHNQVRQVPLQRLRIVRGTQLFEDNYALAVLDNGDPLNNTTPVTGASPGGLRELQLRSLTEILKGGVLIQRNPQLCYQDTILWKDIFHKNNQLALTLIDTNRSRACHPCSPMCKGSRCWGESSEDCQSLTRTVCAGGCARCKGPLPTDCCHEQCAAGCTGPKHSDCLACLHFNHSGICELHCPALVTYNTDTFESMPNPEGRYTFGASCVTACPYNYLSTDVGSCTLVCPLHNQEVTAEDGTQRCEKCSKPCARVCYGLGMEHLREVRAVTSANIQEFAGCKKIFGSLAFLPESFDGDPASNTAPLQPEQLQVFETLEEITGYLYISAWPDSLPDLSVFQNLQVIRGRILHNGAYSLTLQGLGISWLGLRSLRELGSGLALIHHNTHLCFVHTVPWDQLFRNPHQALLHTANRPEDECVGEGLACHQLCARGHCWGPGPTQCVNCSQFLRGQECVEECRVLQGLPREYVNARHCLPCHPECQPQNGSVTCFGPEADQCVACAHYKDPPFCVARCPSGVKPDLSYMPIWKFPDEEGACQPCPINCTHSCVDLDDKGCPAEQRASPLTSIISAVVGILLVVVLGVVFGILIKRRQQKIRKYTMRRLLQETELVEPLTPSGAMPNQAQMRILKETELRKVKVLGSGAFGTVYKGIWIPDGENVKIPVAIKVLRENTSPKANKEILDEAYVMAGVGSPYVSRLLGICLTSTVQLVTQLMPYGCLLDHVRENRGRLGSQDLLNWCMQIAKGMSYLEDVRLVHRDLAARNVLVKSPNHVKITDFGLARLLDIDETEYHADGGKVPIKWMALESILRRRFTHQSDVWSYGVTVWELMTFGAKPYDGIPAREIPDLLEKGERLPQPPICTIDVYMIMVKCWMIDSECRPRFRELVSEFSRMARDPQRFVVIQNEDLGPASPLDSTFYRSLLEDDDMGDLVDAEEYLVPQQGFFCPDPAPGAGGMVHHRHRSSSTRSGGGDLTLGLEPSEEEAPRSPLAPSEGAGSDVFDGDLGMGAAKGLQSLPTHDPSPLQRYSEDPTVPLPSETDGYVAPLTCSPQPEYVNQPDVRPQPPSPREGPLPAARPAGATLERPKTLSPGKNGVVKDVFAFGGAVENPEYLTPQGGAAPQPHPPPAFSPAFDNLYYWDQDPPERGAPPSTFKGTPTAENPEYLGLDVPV
# Experiment: as above
# Conditions: 18-24 h, at 10 µM, stronger effect = lower value
row,SMILES,Her2 level
1,CCOc1ccc(N(CC(=O)Nc2ccc(C)c(C)c2)S(=O)(=O)c2c(C)noc2C)cc1,75% (inactive)
2,CCCn1c(OC)nc2c1c(=O)n(C)c(=O)n2C,88.5% (inactive)
3,COc1cc2[nH]c(=O)n(CCCCCC(=O)N3CCN(c4ccccn4)CC3)c(=O)c2cc1OC,92.5% (inactive)
4,CCOc1ccc(N(CC(=O)NC2CCCCC2)S(=O)(=O)c2c(C)noc2C)cc1,86.5% (inactive)
5,O=C(c1ccco1)N1CCN(C(=O)c2sccc2-c2ccccc2)CC1,104% (inactive)
6,CCSC1=C(C#N)C(c2ccccc2OC)CC(=O)N1 (stereo not drawn),97.5% (inactive)
7,CCOC(=O)Cn1nc(-c2ccc(Cl)cc2)cc1N,116% (inactive)
8,CC(C(=O)N1CC2(C)CC1CC(C)(C)C2)N1C(=O)c2ccccc2C1=O (stereo not drawn),101% (inactive)
9,COc1cccc(N(C(C)=O)c2nc(C)cc(C)c2C#N)c1,87% (inactive)
10,COc1cccc(NC(=O)c2ccco2)c1,116% (inactive)
11,Cc1ccc(Cn2c(CN3CCOCC3)nc3c2c(=O)n(C)c(=O)n3C)cc1,89.5% (inactive)
12,CCOc1ccc(NC(=O)CSc2nccn2C)cc1,85.5% (inactive)
13,Cc1nc2ccc(Br)cn2c1NC(C)(C)C,103% (inactive)
14,COc1ccccc1C(=O)NCCc1nc2ccccc2n1C,83% (inactive)
15,Cn1ccnc1SCC(=O)Nc1ccc2ccccc2c1,85.5% (inactive)
16,c1nc(NCC2(N3CCOCC3)CCCCC2)c2ccsc2n1,93% (inactive)
17,Cc1noc(C(=O)Nc2ccc3c(c2)OCO3)c1Cl,75% (inactive)
18,Cc1ccc(S(=O)(=O)N2CCOCC2)cc1C(=O)Nc1nc(-c2cccnc2)cs1,91% (inactive)
19,Cc1cccc(C)c1OCc1nnc(SCC(=O)Nc2ccccc2F)o1,101% (inactive)
20,CCN(CC)CCCN1C(=O)C(O)=C(C(=O)c2ccco2)C1c1ccc(C)o1 (stereo not drawn),93.5% (inactive)

row,SMILES,Her2 level
1,Cc1ccc(S(=O)(=O)C(C#N)c2nc3ccccc3nc2N2CCCCC2)cc1 (stereo not drawn),99.5% (inactive)
2,C(/CCc1ccccc1)=N\n1cnnc1,94.5% (inactive)
3,CCOCCCNC(=O)C(c1ccccc1)N(Cc1ccc2c(c1)OCO2)C(=O)CNC(C)=O (stereo not drawn),108% (inactive)
4,COc1ccccc1N1CCN(c2cc(=O)n(Cc3ccc(F)cc3)c(=O)[nH]2)CC1,68.5% (inactive)
5,CNC(=O)C1C2C=CC3(O2)C1C(=O)N(C1CC1)C3C(=O)NCc1ccc(OC)cc1 (stereo not drawn),84% (inactive)
6,CCCSc1nc2c(cnn2-c2ccc(C)cc2)c(=O)[nH]1,99% (inactive)
7,Nn1c(Cc2ccccc2F)nnc1SCC(=O)N1CC(=O)Nc2ccccc21,94.5% (inactive)
8,CCc1ccc(N2CC(C(=O)OCC(=O)NC3CCS(=O)(=O)C3)CC2=O)cc1 (stereo not drawn),112% (inactive)
9,Cc1ccccc1Cn1ccc(NC(=O)c2onc(C)c2Cl)n1,106% (inactive)
10,O=C(CSc1ccc2nnc(-c3ccccc3)n2n1)N1CCN(c2ccccc2)CC1,114% (inactive)
11,CC(C)C(NC(=O)c1ccc(S(=O)(=O)N2CCOCC2)cc1)c1nc2ccccc2[nH]1 (stereo not drawn),94.5% (inactive)
12,Cc1ccc(SCC(=O)NCCN2C(=O)CSC2=O)c(C)c1,110% (inactive)
13,N#Cc1c2n(c(=O)[nH]c1=O)CCCCC2,92% (inactive)
14,CCN(C1CCCCC1)S(=O)(=O)c1ccc(S(=O)(=O)N2CCN(CCC#N)CC2)cc1,114% (inactive)
15,COc1cccc2c(=O)c3c(cnn3C)n(C)c12,100% (inactive)
16,Cc1nnc(N2C(=O)C(O)=C(C(=O)c3ccco3)C2c2ccc(F)cc2)s1 (stereo not drawn),98.5% (inactive)
17,CC1(C)CC(=O)C(C=NCC2CCNCC2)=C(O)C1,117% (inactive)
18,CCOC(=O)C(C)Sc1nnc(Cc2cc(=O)[nH]c(=O)[nH]2)n1-c1ccc(Cl)cc1 (stereo not drawn),96.5% (inactive)
19,O=C(CS(=O)(=O)Cc1ccccc1)Nc1nc2ccccc2s1,85% (inactive)
